This is one part of a sample in which hits are shown more often than they occur.
CBX7 AlphaScr = inhibitors of human CBX7 binding to H3K27me3 peptide; normalised signal (fraction of DMSO) (concentration not given with the values); 1.1% of 66,000 active; O95931; AlphaScreen His6-CBX7 / biotin-H3K27me3 peptide binding; stronger effect = lower value; AID 1224903; in the data active means normalised signal below about 0.5
Target sequence (O95931 whole entry, looked up): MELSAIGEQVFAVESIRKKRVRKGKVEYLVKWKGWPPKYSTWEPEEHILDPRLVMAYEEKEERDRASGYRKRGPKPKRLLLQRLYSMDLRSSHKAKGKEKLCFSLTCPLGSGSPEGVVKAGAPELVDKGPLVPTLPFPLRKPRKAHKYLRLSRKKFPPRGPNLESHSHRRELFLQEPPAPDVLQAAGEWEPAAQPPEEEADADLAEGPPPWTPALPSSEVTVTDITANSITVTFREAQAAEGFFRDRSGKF
Numbers stand for hits; - = inactive.

SMILES	CBX7 AlphaScr
CCOc1ccc(N2C(=O)c3ccccc3C2Nc2ccc(C)cc2)cc1 (stereo unspecified)	-
CN(Cc1ccccc1)c1oc(COc2ccc(Cl)cc2)nc1C#N	0.484
Cc1cccc2nc(-c3ccccn3)c(Nc3ccc(F)cc3)n12	0.059
Cc1ccc(NC2c3ccccc3C(=O)N2Cc2ccccc2Cl)cc1 (stereo unspecified)	-
N#Cc1nc(COc2ccc(Cl)cc2)oc1N1CCCCCC1	0.37
Cc1ccc(-c2nc3sc4c(c3c(=O)[nH]2)CCCC4)cc1	-
COc1ccc(-c2noc(N(C)CC(=O)Nc3cc(C)on3)n2)cc1	0
N#Cc1nc(COc2ccc(Cl)cc2)oc1NCc1cccnc1	-
CN(c1ccccc1)S(=O)(=O)c1ccc(C(=O)Nc2nc(-c3ccccn3)cs2)cc1	0.17
O=C(Cn1nc(-c2ccccc2)ccc1=O)NCCN1CCCC1	-
Cc1oc(-c2ccccc2Cl)nc1CS(=O)(=O)CC(=O)NCc1ccccc1	-
CC1=C(C#N)C(c2ccccc2)C2=C(CCCC2=O)N1 (stereo unspecified)	-
CC1CC(C)CN(S(=O)(=O)c2ccc(C(=O)Nc3nnc(C4CC4)o3)cc2)C1 (stereo unspecified)	0.065
COc1ccc(-c2nc(-c3cccc(F)c3)[nH]c2-c2ccc(OC)cc2)cc1	-
Cc1cccc(Nc2nc(-c3sc(C)nc3C)cs2)c1	0.45
COc1ccc(OCc2nc(C#N)c(N3CCCC3)o2)cc1	-
Cc1cc(N2CCOCC2)nc2ccc(NC(=O)CCC(=O)Nc3ccc(C(F)(F)F)cc3)cc12	-
CN(C1CCCCC1)S(=O)(=O)c1ccc(C(=O)Nc2nc(-c3ccccn3)cs2)cc1	-
CCc1ccccc1NC(=O)c1cccc2c1C(=O)N(c1ccc(OC)cc1)C2	0.143
Cn1c(=O)c(=O)n(C)c2cc(S(=O)(=O)NCc3ccccc3)ccc21	-
N#Cc1nc(COc2cccc(Cl)c2)oc1N1CCCCCC1	0.45
Cc1ccc2nc(-c3ccncc3)c(Nc3ccc4c(c3)OCO4)n2c1	-
CCCn1cnc2cc(NCc3ccccc3OC)ccc21	-
CCOc1ccc(-c2cc(C(=O)NCCN(CC)c3ccccc3)c3ccccc3n2)cc1	-
O=C(NC1CC1)c1nnc(Cc2ccc(Cl)cc2)o1	-
SMILES	CBX7 AlphaScr
O=C(CC(C(=O)N1CCc2ccccc21)n1ccnc1)NCCCN1CCOCC1 (stereo unspecified)	-
Cc1cccc(NC(=O)C(Cc2ccccc2)NS(=O)(=O)c2ccc3c(c2)CCC(=O)N3)c1 (stereo unspecified)	-
COc1ccc(OC)c(NC2c3ccccc3C(=O)N2c2ccc(Cl)cc2)c1 (stereo unspecified)	-
CCc1ccc(NC(=O)N(C2CCCCCC2)C2CCN(C(C)=O)CC2)cc1	-
Cc1cccc(CCNC(=O)CC2Sc3ccccc3NC2=O)c1 (stereo unspecified)	-
CCCSCCCNC(=O)c1ccc2c(c1)N=C(CC)c1cc(Cl)ccc1S2	-
CCOc1ccc2nc(N3CCCC(C(=O)NCCCN4CCOCC4)C3)sc2c1 (stereo unspecified)	-
COc1ccc(-c2nc(-c3ccccc3)c(-c3ccc(Oc4ccccc4)cc3)[nH]2)cc1	0.472
CCc1cccc(C)c1NC1c2ccccc2C(=O)N1c1ccc(C)cn1 (stereo unspecified)	-
O=C(Nc1c(C(=O)N2CCCCC2)sc2c1CCCC2)c1ccccc1	-
COc1ccc(-n2nc(C(=O)Nc3ccc(OC)c(OC)c3)c3ccccc3c2=O)c(OC)c1	-
c1ccc(CN2CCC(NCCc3ccc4c(c3)OCO4)CC2)cc1	0.48
c1ccc2cc(-c3csc(Nc4ccc5c(c4)OCO5)n3)ccc2c1	0.5
COc1ccc2cc(CCNC(=O)c3c(F)cccc3Cl)c(=O)[nH]c2c1	-
COc1ccc(S(=O)(=O)Nc2ccccc2Cl)c2cccnc12	-
COc1ccccc1-c1cc2nc(C)c(CCC(=O)NCCN3CCC(Cc4ccccc4)CC3)c(C)n2n1	-
O=C(Nc1cccnc1)C1CCCN1S(=O)(=O)c1cccc2cccnc12 (stereo unspecified)	-
CCOc1ccc(NC2c3ccccc3C(=O)N2Cc2ccccc2Cl)cc1 (stereo unspecified)	-
CCN(CCCNC(=O)CCn1c(=O)[nH]c2ccccc2c1=O)c1cccc(C)c1	-
CCOC(=O)c1cc(-c2ccc(OC)cc2)n(CCC(=O)Nc2ccc(OC)cc2)c1C	-
Cc1cccc2c1-c1sc(C(=O)N3CCc4ccccc43)cc1CO2	-
CC12c3ccccc3C(c3ccccc31)C1C(=O)N(c3ccccc3Cl)C(=O)C12 (stereo unspecified)	-
CC(C)(C)c1ccc2c(c1)N(CC(=O)NCCN1CCN(Cc3ccccc3)CC1)C(=O)CO2	-
Clc1ccc(-c2csc(Nc3ccc4ccccc4c3)n2)cc1Cl	-
O=C(Nc1ccccc1Cl)c1ccc(F)c(S(=O)(=O)N2CCOCC2)c1	-
